Most compounds without a hit are left out; they make up all but 15% or so of the library.
VP16 counter: counter-screen for ROR gamma inhibitors: Gal4-VP16 reporter | 3.5% of 310,000 active | Potency, µM (doses to about 53.6 µM), without a hit: at the highest dose activity, negative = inhibition, hits mostly inhibitors | Drosophila S2 Gal4-VP16 UAS-luciferase, luminescence, 20 h;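 note: Gal4-VP16 expression switched on by copper sulfate through the metallothionein promoter; nearly all actives have a fitted effect of over 50% in size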
ELG1 DNA repair: blocks ELG1-dependent DNA repair in HEK293T cells. HEK293T ELG1-luciferase reporter, luminescence, 16 h; DNA damage induced by 5-fluorouridine. Potency, µM (series often up to 46.1 µM), for the others: at the top dose activity change, negative = inhibition, hits mostly inhibitors. 2.3% of 330,000 active; note: nearly all actives have a fitted effect of over 55% in size
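Cells (2,000 per well) received 5-fluorouridine plus test compound or DMSO and were incubated 16 hr at 37 °C, 5% CO2. Luciferase activity was read by luminescence 30 min after ONE-Glo addition; signal suppression marked inhibition of damage-induced ELG1 function.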
TDP1 cell noCPT: qHTS for Inhibitors of human tyrosyl-DNA phosphodiesterase 1 (TDP1): qHTS in cells in absence of CPT; AID 686978, 2013; Potency, µM (series often up to 46.2 µM), without a hit: at the highest dose activity change, negative = growth inhibition, most hits filed as inhibitors; 15% of 420,000 active; DT40 Tdp1-/- hTDP1 cells, no CPT, ATP luminescence, 48 h; note: nearly all actives have a fitted effect of over 55% in size
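DT40 Tdp1-/-;hTDP1 cells, no CPT (DMSO vehicle only), 400 cells/well; compounds pin-transferred; ≥48 hr, 37 °C; CellTiter-Glo 30 min RT dark, luminescence read.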
DT40 TDP1 CPT: DT40-hTDP1 cell growth loss with CPT; 12% of 420,000 active; AID 686979; Potency, µM (highest dose often 46.2 µM), for inactives: at the top dose activity change, negative = growth inhibition, most hits filed as inhibitors; chicken DT40 Tdp1-/-;hTDP1 cells + 20 nM CPT, ATP luminescence, 48 h; note: nearly all actives have a fitted effect of over 55% in size
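Chicken DT40 Tdp1-/- cells stably complemented with human TDP1 were seeded at 400 cells/well in medium containing 20 nM camptothecin, exposed to pin-transferred compounds, and grown at 37 °C for at least 48 hr. Viability was read as ATP luminescence.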
RORgamma inh: ROR gamma (mouse) transcription inhibition; Potency, µM (top dose mostly 53.6 µM), for the others: top-dose activity change, negative = inhibition, usual class: inhibitors; Drosophila S2 Gal4-RORgamma UAS-luciferase reporter, 20 h; 5.4% of 310,000 active; AID 2551; note: nearly all actives have a fitted effect of over 60% in size
Target sequence (P51450 whole entry, looked up, the tested form may be a part): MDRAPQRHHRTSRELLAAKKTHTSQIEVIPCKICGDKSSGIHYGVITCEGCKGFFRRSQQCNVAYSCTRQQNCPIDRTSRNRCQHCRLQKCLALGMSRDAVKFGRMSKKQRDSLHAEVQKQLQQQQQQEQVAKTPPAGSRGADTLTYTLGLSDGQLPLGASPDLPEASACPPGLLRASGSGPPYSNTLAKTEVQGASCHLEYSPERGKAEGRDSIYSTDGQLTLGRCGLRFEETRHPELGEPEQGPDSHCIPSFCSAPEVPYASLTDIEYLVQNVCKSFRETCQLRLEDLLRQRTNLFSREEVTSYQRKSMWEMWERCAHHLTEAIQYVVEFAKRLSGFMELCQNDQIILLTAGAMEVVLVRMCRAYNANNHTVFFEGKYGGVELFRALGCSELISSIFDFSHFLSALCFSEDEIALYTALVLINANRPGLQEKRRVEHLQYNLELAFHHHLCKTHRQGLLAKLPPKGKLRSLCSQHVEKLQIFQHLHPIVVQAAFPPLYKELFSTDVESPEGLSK
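Using a luciferase readout, inhibitors were identified by reduced reporter activity in Drosophila cells coexpressing a copper-inducible Gal4–ROR gamma fusion and UAS-driven Photinus luciferase, incubated 20 hr after 700 uM copper sulfate.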
12-LOX inh: blocks human arachidonate 12S-lipoxygenase; P18054; purified 12hLO, xylenol orange hydroperoxide absorbance; Potency, µM (series often up to 108 µM), without a hit: at the top dose activity change, negative = inhibition, hits mostly inhibitors; 1.1% of 580,000 active; AID 1671190
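Purified human 12hLO (150 nM final) in 25 mM Hepes, 0.01% Triton X-100, pH 7.0 was preincubated 15 min at room temperature with compound. Then 40 uM arachidonic acid was added, 30 min. Hydroperoxide was read by Fe-XO absorbance ratio 573/405 nm.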
* hit, by the source's call; ? = inconclusive; / = not tested or not shown; [ ] = another dose, or the depositor's remark. Calls come from the whole dose curve; as a rule, active = well fitted curve in the direction sought with a large enough effect; inconclusive = small, poorly fitted or top-dose-only effect, or another doubt; inactive = no such curve, though single readings can be large; an effect the other way counts as inactive or inconclusive. % is set by controls: 0 for no effect and ±100 for the full control effect; potency is the fitted concentration of half-maximal effect.

SMILES	VP16 counter	ELG1 DNA repair	TDP1 cell noCPT	DT40 TDP1 CPT	RORgamma inh	12-LOX inh
O=C1CC(c2ccccc2)CC(O)=C1C=Nc1ccccc1O (centres undefined)	-23%	7%	?	?	11µM*	5%
COc1ccc(-c2cc(N3CCC(NC(=O)Cc4ccccc4Cl)CC3)n[nH]2)cc1	/	/	/	/	/	29%
Cc1cc(NC(=O)c2ccc(CN3CC[C@H](O)C3)cc2)ccc1F	/	/	/	/	/	17%
COc1ccc(-c2csc(C(O)c3cccc(OC)c3)n2)cc1 (centres undefined)	/	/	?	12µM*	/	1%
CCCCNC(=S)N(C)/N=C/c1ccc(OCC(=O)Nc2c(C)cc(C)cc2C)c(OC)c1	3%	?	8.2µM*	13µM*	-1%[10 µM]	-1%
COc1ccc(-c2cc(C(=O)NCCc3ccccc3)no2)cc1OC	-9%	?	-14%	-23%	18%	3%
Cc1nc(NCCNS(C)(=O)=O)cc(C2CC(O)C2)n1 (centres undefined)	/	/	/	/	/	42%
O=C(N[C@@H]1CCOC[C@H]1OCCO)c1cccc(-c2ccco2)c1	/	/	/	/	/	0%
COc1ccccc1Cn1c(-c2ccco2)nc2nc3ccccc3nc21	/	/	?	?	/	-6%
CCc1cccc(CC)c1NC(=O)CN1CC(C)SC1=NC1CCCCC1 (centres undefined)	-5%	0%	13µM*	21µM*	-22%	-10%
CCn1cc(S(=O)(=O)N2CCCC(C(=O)NCc3nn(CC)cc3Cl)C2)c(C)n1 (centres undefined)	/	/	/	/	/	40%
O=C1CCCCC1Sc1nnc(Cc2cccs2)n1CCc1ccccc1 (centres undefined)	5%	-16%	23µM*	?	-27%	0%
CCOC(=O)N1CCN(Cc2nc3c(c(=O)[nH]c(=O)n3C)n2Cc2c(F)cccc2Cl)CC1	/	/	/	/	/	32%
COC(=O)c1ccc(C(=O)OC)c(NC(=O)c2c(-c3ccccc3)c(-c3ccccc3)nn(C)c2=O)c1	/	/	15µM*	?	/	-22%
Cc1cc(C)n(-c2nc(Nc3ccccc3C(F)(F)F)nc(-n3nc(C)cc3C)n2)n1	7.1µM*	13µM*	15µM*	16µM*	7.1µM*	?
CO[C@H]1C[C@@H]2CC[C@@H](C)[C@@](O)(O2)C(=O)C(=O)N2CCCC[C@H]2C(=O)O[C@H]([C@H](C)C[C@@H]2CC[C@@H](O)[C@H](OC)C2)CC(=O)[C@H](C)C=C(C)[C@@H](O)[C@@H](OC)C(=O)[C@H](C)C[C@H](C)/C=C/C=CC=C1C	/	/	0.0047µM*	0.0024µM*	/	/
C/C(=N\Nc1cccc2cccnc12)c1ccccc1O	-11%	?	-20%	-24%	?	-4%
CCN(CC)CCCN(C(=O)c1ccccc1C)c1nc(-c2ccc(OC)cc2)cs1	1%	?	23µM*	?	-9%	?
CN(C)C[C@@H]1CN(C)C[C@H]1N	/	/	/	/	/	113%
COc1ccccc1C/C(N)=N/OC(=O)c1cccc([N+](=O)[O-])c1	-24%	0%	?	?	10µM*	-24%
Cc1ccc(F)cc1NC(=O)N1CCN(c2ccnc3cc(Cl)ccc23)CC1	0%	?	?	?	7%	483%
CC(=O)c1ccc(OCc2cc(C(=O)N3CCN4CCCC4C3)no2)cc1 (centres undefined)	5%	-4%	?	-9%	11%	-1%
O=C(Nc1ccccc1)C1=C[C@H](c2ccc3c(c2)OCO3)C[C@H](OCCCCO)O1	-28%	11%	?	26µM*	-45%	?
Cc1cc(=O)n2[nH]c(CN(C(=O)c3ccccc3C)c3ccc(Cl)cc3)nc2n1	/	/	/	/	/	-27%
COc1cccc(NC(=O)c2cnc(SCC(=O)NCc3ccc4c(c3)OCO4)n(C)c2=O)c1	/	?	12µM*	21µM*	/	-5%
COc1ccccc1NC(=O)COc1ccc(-c2nn(C)c(=O)c3ccccc23)cc1	-16%	16µM*	7.3µM*	13µM*	2%	-6%
O=C1ON=C(c2cccc([N+](=O)[O-])c2)/C1=C/c1ccc(O)cc1	-2%	?	13µM*	12µM*	3%	7.9µM*
O=C(NC1CCCC1)c1sc(=S)n2c1[nH]c(=O)c1ccccc12	0%	?	?	21µM*	-16%	?
CCOC(=O)N1CCc2c(sc3c2c(=O)n(-c2ccc(CC)cc2)c(=O)n3Cc2cc(C)ccc2C)C1	/	/	-7%	-7%	/	0%
Cc1cc(Nc2ccccc2)nc(N2CCOCC2)n1	16%	22%	-11%	-19%	?	2%

Source: PubChem BioAssay
